# According to PubChem BioAssay AID463254 (National Center for Advancing Translational Sciences (NCATS), 2010):
# Among all 330,000 compounds or so, about 40 (0.01%) were called active. The call rests on the fitted dose curve; in most records, active means well fitted inhibition curve with a large enough effect; inconclusive means small, poorly fitted or top-dose-only effect, or effect the other way; inactive means flat fitted curve, though single readings scatter. The full list was thinned out, with actives kept by preference.
# Biological target: Ubiquitin carboxyl-terminal hydrolase 2 (Homo sapiens) (UniProt O75604)
# Assay: qHTS Assay for Inhibitors of Ubiquitin-specific Protease USP2a Using CHOP2 as the Reporter
# Conditions: USP2 core, Ub-CHOP2 coupled fluorogenic reporter, 485/531; series mostly up to 38.3 µM; activity change, negative = inhibition: at the top concentration
# Source text: NIH Molecular Libraries Screening Centers Network [MLSCN] NIH Chemical Genomics Center [NCGC] MLSCN Grant: XO1-MH079852-01 PI Name: Nicholson, Ben. Progenra Inc, Malvern, PA NCGC Assay Overview: Homeostasis of cellular proteins is maintained through a combination of synthesis and degradation. The pathway that accounts for the majority of protein degradation is the ubiquitin-proteasomal pathway. Ubiquitin (Ub) is highly conserved in all cells and the generation of a multi-Ub chain typically targets proteins for degradation by the proteasome. However, ubiquitination is highly reversible and dynamic. Deubiquitination, the reverse process, is catalyzed through the action of enzymes referred to as isopeptidases or deubiquitinating enzymes (DUBs). This group of enzymes is collectively responsible for maintaining adequate pools of free ubiquitin and regulating the ubiquitination status of cellular proteins. The class of DUBs referred to as the ubiquitin-specific proteases (USP) family functions endoproteolytically to cleave Ub chains from a wide range of protein substrates. USP2a deubiquitinates fatty acid synthase (FASN) which has recently been identified as an emerging oncology target. To identify inhibitors of USP2a a cell-free assay was employed. […] The reporter enzyme chosen is an enterokinase called CHOP2, which is activated when the Ub is cleaved by USP2. The free and now activated reporter can subsequently act on its reporter substrate. Thus, this coupled assay gives a fluorescent read-out at excitation/emission wavelengths of 485/531. The assay was developed by Progenra, Inc. and has been licensed for sale by LifeSensors, Inc. as Ub-CHOP2-Reporter-Kit (#PR1101).
# NCGC Assay Protocol Summary: The assay buffer, prepared fresh at the day of the assay, contains 20mM Tris-HCl pH 8.0, 2mM CaCl2, 2mM beta-Mercaptoethanol, 0.05% CHAPS. 3ul of 20nM (10nM final) USP2 core, which is stored on ice, is dispensed into a medium-binding black solid Kalypsys 1,536 well plate using the Kalypsys dispenser. The assay plate is then pinned with 23nL compound with the Kalypsys pintool in columns 5-48. The controls are pinned as follows: column 1 two-fold dilutions of 2M NEM in duplicate; column 2 2M NEM (final concentration 38.2mM); column 3&4 DMSO. The assay plate is incubated at RT for 30min. Subsequently, 1.5uL of 100nM (25nM final) Ub-CHOP2 and 1.5uL of 100nM (25nM final) Reporter Substrate (both stored on ice and protected from light) were dispensed into the plate using the Kalypsys dispenser. Plates were read after 60min RT incubation on a ViewLux (Perkin Elmer) plate reader using the following wavelengths Ex 485nm /Em 531nm. Data were normalized to the to AC100 inhibition (NEM). Concentration-response curves were fitted to the normalized data and the concentration-response curves were then classified based on curve quality (r2), response magnitude and degree of measured activity. The time zero reading was used to flag fluorescence artifacts. Keywords: ubiquitination, deubiquitination, proteases, profluorescent, MLSMR, MLPCN, NIH Roadmap, qHTS, NCGC
# Potency means the concentration at half of the fitted maximal effect.
# Sequence of Ubiquitin carboxyl-terminal hydrolase 2 (Homo sapiens) (O75604 whole entry, looked up): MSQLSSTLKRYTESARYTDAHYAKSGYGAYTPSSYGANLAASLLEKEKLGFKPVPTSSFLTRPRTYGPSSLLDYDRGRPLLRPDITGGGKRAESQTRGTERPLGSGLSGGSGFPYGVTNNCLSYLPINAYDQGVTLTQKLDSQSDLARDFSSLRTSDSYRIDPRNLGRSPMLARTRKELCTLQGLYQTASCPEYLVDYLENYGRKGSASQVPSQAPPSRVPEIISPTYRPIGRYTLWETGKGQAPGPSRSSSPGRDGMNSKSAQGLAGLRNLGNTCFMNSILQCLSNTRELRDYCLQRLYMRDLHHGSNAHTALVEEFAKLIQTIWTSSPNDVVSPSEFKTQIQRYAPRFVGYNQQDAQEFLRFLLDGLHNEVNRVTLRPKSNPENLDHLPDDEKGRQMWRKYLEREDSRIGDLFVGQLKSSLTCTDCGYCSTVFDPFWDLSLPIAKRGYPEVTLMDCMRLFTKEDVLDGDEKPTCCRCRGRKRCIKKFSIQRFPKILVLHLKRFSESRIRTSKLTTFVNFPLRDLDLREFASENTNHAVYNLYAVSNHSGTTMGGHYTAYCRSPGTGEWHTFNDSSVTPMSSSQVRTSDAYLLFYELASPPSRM
SMILES,Potency,"activity change, negative = inhibition"
CC12CN3CC(C)(CN(C1)C3c1cccs1)C2 (stereo not given),–,4.94% (inactive)
O=C(OCC1O[C@@H](OC(=O)c2cc(O)c(O)c(O)c2)[C@@H](OC(=O)c2cc(O)c(O)c(O)c2)[C@@H](OC(=O)c2cc(O)c(O)c(O)c2)[C@@H]1OC(=O)c1cc(O)c(O)c(O)c1)c1cc(O)c(O)c(O)c1 (stereo not given in full),6.31 µM (active),–
NC(=O)Cn1cc(C(=O)c2ccccc2F)c2ccccc21,–,-1.61% (inactive)
CC(C)(C)[C@]1(O)C[C@@H]2OC(=O)C[C@@]23C(=O)O[C@@H]2OC(=O)[C@H](O)[C@]213,–,-0.667% (inactive)
Cc1ccnc(-n2c(C)cc(/C=C3\C(=O)NC(=S)N(C)C3=O)c2C)c1,–,4.37% (inactive)
